From PubChem BioAssay (Tox21)
Results filed as inconclusive are left out. The source made the active and inactive calls. Unless noted, calls follow the shape of the dose curve; as a rule, active = well fitted curve in the direction sought with a large enough effect in the repeat runs; inconclusive = weak or mixed curves; inactive = no such curve, though single readings can be large; an effect the other way counts as inactive or inconclusive.

Assays:
[1] = qHTS assay to identify small molecule antagonists of the estrogen related receptor (ERR) signaling pathway from Tox21 library - cell viability counter screen (AID 1224834); also: nearly all actives have a fitted effect of over 30% in size; also: potency is read from the fitted curve at half-maximal effect
How it was run: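 Seeded ERR cells were rested 6 h at 37 C/5% CO2 before compounds, positive and negative controls or DMSO were added. Incubation continued for 17.5 h, and viability was then quantified by CellTiter-Fluor fluorescence.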

[2] = target: Luciferin 4-monooxygenase (Photinus pyralis) (UniProt P08659); assay: qHTS assay to identify small molecule inhibitors of firefly luciferase (AID 1224835); also: nearly all actives have a fitted effect of over 25% in size; also: potency is read from the fitted curve at half-maximal effect
Chain of Luciferin 4-monooxygenase (Photinus pyralis) (P08659 whole entry, looked up): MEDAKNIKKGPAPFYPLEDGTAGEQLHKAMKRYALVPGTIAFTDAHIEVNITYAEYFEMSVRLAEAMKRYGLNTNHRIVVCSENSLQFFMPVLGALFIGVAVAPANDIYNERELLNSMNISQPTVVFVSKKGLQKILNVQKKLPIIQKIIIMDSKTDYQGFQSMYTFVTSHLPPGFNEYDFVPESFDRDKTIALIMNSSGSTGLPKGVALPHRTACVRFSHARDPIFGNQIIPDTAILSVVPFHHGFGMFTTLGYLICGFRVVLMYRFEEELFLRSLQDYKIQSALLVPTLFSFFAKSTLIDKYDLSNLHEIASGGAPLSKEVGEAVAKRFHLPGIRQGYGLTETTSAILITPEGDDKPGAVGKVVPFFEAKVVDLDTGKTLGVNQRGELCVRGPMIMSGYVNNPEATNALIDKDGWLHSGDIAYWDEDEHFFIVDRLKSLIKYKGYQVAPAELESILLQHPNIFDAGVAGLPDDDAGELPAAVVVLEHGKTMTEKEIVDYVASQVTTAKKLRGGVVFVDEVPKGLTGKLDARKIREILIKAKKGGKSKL
How it was run: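 Biochemical qHTS: compounds run as interplate titrations against purified firefly enzyme, with D-luciferin and ATP each at its KM concentration. Light output recorded by CCD imaging.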

[3] = qHTS assay to identify small molecule agonists of the constitutive androstane receptor (CAR) signaling pathway - cell viability counter screen (AID 1224836); also: nearly all actives have a fitted effect of over 45% in size; also: potency is read from the fitted curve at half-maximal effect
How it was run: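 HepG2 cells stably carrying hCAR and a CYP2B6-2.2kb reporter; 15-concentration compounds plus PK11195 (final 0.75 uM), 23 hr at 37 C/5% CO2. Viability read by CellTiter-Fluor fluorescence.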

[4] = target: Nuclear receptor subfamily 1 group I member 3 (Homo sapiens) (UniProt Q14994); assay: qHTS assay to identify small molecule antagonists of the constitutive androstane receptor (CAR) signaling pathway (AID 1224838);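 also: HepG2 cells stably expressing hCAR with CYP2B6 luciferase reporter stimulated by CITCO; nearly all actives have a fitted effect of over 40% in size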
Chain of Nuclear receptor subfamily 1 group I member 3 (Homo sapiens) (Q14994 whole entry, looked up): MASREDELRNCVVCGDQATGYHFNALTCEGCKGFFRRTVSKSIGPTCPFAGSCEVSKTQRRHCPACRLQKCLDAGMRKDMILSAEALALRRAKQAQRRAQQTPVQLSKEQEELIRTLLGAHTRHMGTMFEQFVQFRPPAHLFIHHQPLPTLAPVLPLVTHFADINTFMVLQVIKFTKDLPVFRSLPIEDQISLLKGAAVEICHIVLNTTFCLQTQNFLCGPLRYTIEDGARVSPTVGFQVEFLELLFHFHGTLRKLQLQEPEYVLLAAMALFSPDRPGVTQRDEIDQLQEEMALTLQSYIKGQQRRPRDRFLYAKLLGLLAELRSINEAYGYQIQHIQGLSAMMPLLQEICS
How it was run: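 Human hepatoma HepG2 cells expressing hCAR and a CYP2B6 promoter (2.2 kb) luciferase construct; compound titration (15 points) with 50 nM CITCO final, 24 h at 37 C/5% CO2; luminescence via ONE-Glo after 30 min at room temperature.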

[5] = target: Nuclear receptor subfamily 1 group I member 3 (Homo sapiens) (UniProt Q14994); assay: qHTS assay to identify small molecule agonists of the constitutive androstane receptor (CAR) signaling pathway (AID 1224839); also: nearly all actives have a fitted effect of over 15% in size; also: potency is read from the fitted curve at half-maximal effect;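 as to activation: HepG2 cells stably carrying human CAR and a CYP2B6 luciferase reporter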
How it was run: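 HepG2 cells stably co-transfected with hCAR and a CYP2B6-2.2kb luciferase reporter; compounds at 15 concentrations with 0.75 uM PK11195 present. After 24 hr at 37 C, luciferase read by ONE-Glo luminescence.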

[6] = qHTS assay to identify small molecule antagonists of the estrogen related receptor signaling pathway with the pleiotropic PPARgamma coactivator (PGC) from Tox21 10K library - cell viability counter screen (AID 1224840; active = well fitted cell-killing curve with a large enough effect in the repeat runs, not every such curve was filed as active; also: nearly all actives have a fitted effect of over 40% in size; also: potency is read from the fitted curve at half-maximal effect)
How it was run: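 Seeded PGC/ERR cells (2,000/well, 6 h, 37 C/5% CO2) get compound by pin tool; 17.5 h incubation at 37 C; CellTiter-Fluor added, 30 min, fluorescence measured.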

[7] = qHTS assay to identify small molecule agonists of the estrogen related receptor signaling pathway with the pleiotropic PPARgamma coactivator (PGC) from Tox21 10K library (AID 1224842); also: nearly all actives have a fitted effect of over 15% in size; also: potency is read from the fitted curve at half-maximal effect
How it was run: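 PGC/ERR reporter cell line, 2,000 cells per well, incubated 6 h at 37 C before 23 nL compound in DMSO was added. After 18 h at 37 C, One-Glo luminescence read following 30 min at room temperature.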

[8] = target: Thyrotropin receptor (Homo sapiens) (UniProt P16473); assay: qHTS assay to identify small molecule agonists of the thyroid stimulating hormone receptor (TSHR) signaling pathway (AID 1224843; calls by dose curve; also: nearly all actives have a fitted effect of over 45% in size)
Chain of Thyrotropin receptor (Homo sapiens) (P16473 whole entry, looked up): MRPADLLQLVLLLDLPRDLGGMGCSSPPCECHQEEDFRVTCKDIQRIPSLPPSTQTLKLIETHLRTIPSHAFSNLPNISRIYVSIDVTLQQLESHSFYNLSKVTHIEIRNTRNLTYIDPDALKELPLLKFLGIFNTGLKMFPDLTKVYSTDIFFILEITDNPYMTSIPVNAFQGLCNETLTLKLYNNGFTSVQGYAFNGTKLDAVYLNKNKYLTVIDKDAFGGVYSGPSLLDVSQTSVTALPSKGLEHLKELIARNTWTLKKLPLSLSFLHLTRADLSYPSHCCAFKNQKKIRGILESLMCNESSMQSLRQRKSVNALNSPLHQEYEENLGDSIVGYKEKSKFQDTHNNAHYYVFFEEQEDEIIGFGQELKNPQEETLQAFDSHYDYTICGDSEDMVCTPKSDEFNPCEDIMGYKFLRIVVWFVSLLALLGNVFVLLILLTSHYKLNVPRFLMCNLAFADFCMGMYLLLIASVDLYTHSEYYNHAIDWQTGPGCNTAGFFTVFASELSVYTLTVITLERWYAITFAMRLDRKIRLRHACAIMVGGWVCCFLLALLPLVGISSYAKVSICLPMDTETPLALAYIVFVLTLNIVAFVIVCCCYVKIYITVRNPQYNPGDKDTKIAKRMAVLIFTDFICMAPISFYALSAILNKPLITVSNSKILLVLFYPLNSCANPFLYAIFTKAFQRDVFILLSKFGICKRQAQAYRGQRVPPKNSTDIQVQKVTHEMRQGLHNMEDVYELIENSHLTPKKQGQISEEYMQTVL
How it was run: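 HEK293/TSHR, 800 cells/well; cpd 30 min RT; add cAMP-d2 + anti-cAMP-cryptate, 1 h RT; fluorescence read on plate reader. 15-pt titration, n=3.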

[9] = qHTS assay to identify small molecule agonists of H2AX - cell viability counter screen (AID 1224847; calls by dose curve; also: nearly all actives have a fitted effect of over 30% in size; also: potency is read from the fitted curve at half-maximal effect)
How it was run: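 CHO-K1 cells plated overnight at 37C, then exposed 3 h at 37C to compounds at 15 concentrations (0.76% DMSO final). Viability by CellTiter-Glo luminescence after 30 min at room temperature.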

[10] = qHTS assay to identify small molecule antagonists of the estrogen related receptor (ERR) signaling pathway from Tox21 library (AID 1224848); also: nearly all actives have a fitted effect of over 50% in size; also: potency is read from the fitted curve at half-maximal effect
How it was run: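 Compounds dissolved in DMSO are pin-transferred onto ERR reporter cells (2,000 per well) that have settled for 6 h at 37 C. Plates then incubate 18 h at 37 C before ONE-Glo luciferase reagent and a luminescence read 30 min later.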

[11] = qHTS RealTime-Glo MT Cell Viability Assay in HepG2 cells - 24 hour (AID 1224867); also: nearly all actives have a fitted effect of over 50% in size; also: potency is read from the fitted curve at half-maximal effect
How it was run: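 Cells + NanoLuc/prosubstrate dispensed (600 cells/well) → 5 h at 37 C/5% CO2 → compounds in DMSO transferred → 40 h incubation at 37 C, luminescence read at 0, 8, 16, 24, 32, 40 h.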

[12] = qHTS RealTime-Glo MT Cell Viability Assay in HepG2 cells - 40 hour (AID 1224870); also: nearly all actives have a fitted effect of over 50% in size; also: potency is read from the fitted curve at half-maximal effect
How it was run: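 HepG2 cells (600/well) mixed with RealTime-Glo MT reagent, settled 5 h at 37 C/5% CO2 before compound addition. Nonlytic NanoLuc luminescence from viable-cell prosubstrate reduction read repeatedly during 40 h treatment at 37 C.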

[13] = qHTS assay to identify small molecule agonists of the hypoxia (HIF-1) signaling pathway - cell viability counter screen (AID 1224844; calls by dose curve; also: nearly all actives have a fitted effect of over 50% in size; also: potency is read from the fitted curve at half-maximal effect)
How it was run: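 HRE-bla ME-180; 0.5% dFBS; cpd 17 h, 37C, 5% CO2; CellTiter-Glo lum., 30 min RT, post-FRET read, same wells.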

[14] = qHTS assay to identify small molecule agonists of H2AX (AID 1224845; active = well fitted activation curve with a large enough effect in the signal ratio in the repeat runs, not every such curve was filed as active; the % refers to the signal ratio; also: potency is read from the fitted curve at half-maximal effect)
How it was run: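 Wild-type CHO-K1 cells, plated overnight, exposed 3hr at 37C to 15 concentrations (0.76% DMSO final). Lysed, then HTRF anti-pH2AX (S139) cryptate and anti-H2AX-d2 antibodies, 24 hr room temperature; 665/620 nm emission read.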

[15] = qHTS assay to identify small molecule agonists of the hypoxia (HIF-1) signaling pathway (AID 1224846; active = well fitted activation curve with a large enough effect in the signal ratio in the repeat runs, not every such curve was filed as active; the % refers to the signal ratio)
How it was run: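 Reporter induction in HRE-bla ME-180 cells is taken as agonism: cells sit 5 hrs after plating, receive compounds or DMSO only, incubate 17 hrs at 37C under 5% CO2, and are loaded with CCF4-AM for beta-lactamase FRET measurement.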

[16] = qHTS RealTime-Glo MT Cell Viability Assay in HEK293 cells - 32 hour (AID 1224868); also: nearly all actives have a fitted effect of over 50% in size; also: potency is read from the fitted curve at half-maximal effect
How it was run: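 Tox21 10K qHTS, HEK293, 600 cells/well, RealTime-Glo reagent co-dispensed with cells; 5 h preincubation, compound by pintool, 37 C, luminescence at 0–40 h.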

[17] = qHTS assay to identify small molecule antagonists of the constitutive androstane receptor (CAR) signaling pathway - cell viability counter screen (AID 1224837); also: nearly all actives have a fitted effect of over 45% in size; also: potency is read from the fitted curve at half-maximal effect
How it was run: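 To flag cytotoxic false antagonists, HepG2 hCAR/CYP2B6-2.2kb cells were treated 23 hr with 15-concentration compound series and 50 nM CITCO at 37 C/5% CO2; CellTiter-Fluor fluorescence was the measured end point.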

[18] = qHTS assay to identify small molecule antagonists of the estrogen related receptor signaling pathway with the pleiotropic PPARgamma coactivator (PGC) from Tox21 10K library (AID 1224841; call rule not given here; also: potency is read from the fitted curve at half-maximal effect)
How it was run: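 Test chemicals dissolved in DMSO were applied to pre-incubated (6 h) PGC/ERR cells at 2,000 cells/well for an 18 h, 37 C treatment; reporter luminescence was then read using One-Glo.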

[19] = qHTS assay to identify small molecule agonists of the estrogen related receptor (ERR) signaling pathway from Tox21 library (AID 1224849; calls by dose curve; also: nearly all actives have a fitted effect of over 15% in size); settings: ERR reporter cell line, ONE-Glo luciferase, 18 h; at 92.4 µM (top of the series) unless noted
How it was run: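 Tox21 compounds tested for ERR agonism in an NTP reporter cell line: 18 h treatment at 37 C, then ONE-Glo luminescence.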

[20] = A CellTox Green Cytotoxicity Assay to monitor cytotoxicity in HEK293 cells - 0 hour (AID 1224869); also: nearly all actives have a fitted effect of over 50% in size
How it was run: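 Tox21 screen in HEK293: membrane-impermeant cyanine dye fluoresces on binding dead-cell DNA; compound pinned 5 h post-seeding, plates held at 37 C, signal read repeatedly through 40 h.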
% is scaled to controls: 0 for no effect and ±100 for the full control effect.

O=[N+]([O-])c1ccc(CCl)cc1
inactive: Potency [1] | Potency [2] | Potency [3] | Potency [4] | Potency [5] | Potency [6] | Potency [7] | Potency [8] | Potency [9] | Potency [10] | Potency [11] | Potency [12]

COc1ccc2c3c1O[C@H]1[C@H](O)CC[C@H]4[C@@H](C2)N(C)CC[C@@]341
inactive: Potency [1] | Potency [2] | Potency [3] | Potency [4] | Potency [5] | Potency [6] | Potency [13] | Potency [14] | Potency [15] | Potency [11] | Potency [16] | Potency [12]

CCCCN(CCCC)C(=S)S
inactive: Potency [1] | Potency [2] | Potency [3] | Potency [17] | Potency [18] | Potency [7] | Potency [13] | Potency [10] | activity change, positive = activation [19] -4.56% | Potency [11] | Potency [16] | Potency [12]

[F][Sn]([c]1ccccc1)([c]1ccccc1)[c]1ccccc1
active: Potency [1] 1.09 µM | Potency [2] 5.03 µM | Potency [3] 1.09 µM | Potency [17] 1.09 µM | Potency [6] 0.611 µM | Potency [13] 0.549 µM | Potency [14] 1.42 µM | Potency [9] 22.5 µM | Potency [10] 0.545 µM | Potency [11] 0.436 µM | Potency [12] 0.219 µM
inactive: Potency [7] | activity change, positive = activation [19] -81.3% | Potency [20]

Clc1ccc(C(Cl)(Cl)Cl)cc1Cl
active: Potency [13] 24 µM | Potency [16] 33.9 µM
inactive: Potency [1] | Potency [2] | Potency [3] | Potency [4] | Potency [6] | Potency [9] | Potency [20]

CC(=O)[O-].CC(=O)[O-].CC(=O)[O-].[Cr+3]
inactive: Potency [1] | Potency [3] | Potency [17] | Potency [6] | Potency [13] | Potency [14] | Potency [15] | Potency [20] | Potency [12]

CNN
inactive: Potency [1] | Potency [2] | Potency [3] | Potency [6] | Potency [13] | Potency [14] | Potency [15] | Potency [9] | Potency [11] | Potency [16] | Potency [20] | Potency [12]

CC(=O)[O-].CC(=O)[O-].O.O.O.[Pb+2]
inactive: Potency [1] | Potency [3] | Potency [17] | Potency [6] | Potency [13] | Potency [14] | Potency [15] | Potency [9] | Potency [11] | Potency [20] | Potency [12]

Nc1ccc(N=Nc2ccccc2)cc1
inactive: Potency [4] | Potency [18] | Potency [8] | Potency [10] | Potency [20] | Potency [12]
active: Potency [1] 24.3 µM | Potency [2] 2.24 µM | Potency [5] 30.6 µM | Potency [6] 24.3 µM | Potency [7] 3.06 µM | activity change, positive = activation [19] 69.2%

CC1=C2C[C@H]3[C@@H](CC=C4C[C@@H](O)CC[C@@]43C)[C@@H]2CC[C@]12O[C@@H]1C[C@H](C)CN[C@H]1[C@H]2C
inactive: Potency [2] | Potency [17] | Potency [4] | Potency [5] | Potency [8] | Potency [13] | Potency [14] | Potency [15] | Potency [20] | Potency [12]
active: Potency [1] 26.6 µM | Potency [6] 26.6 µM | Potency [16] 16.9 µM

CC[N+]1(CC)CCC(OC(=O)C(O)(c2ccccc2)c2ccccc2)C1 (stereo not given)
inactive: Potency [1] | Potency [2] | Potency [17] | Potency [4] | Potency [5] | Potency [6] | Potency [8] | Potency [13] | Potency [14] | Potency [15] | Potency [9] | Potency [11] | Potency [16] | Potency [20] | Potency [12]

CC(C)=CCN1CC[C@@]2(C)c3cc(O)ccc3C[C@@H]1[C@@H]2C
inactive: Potency [1] | Potency [3] | Potency [17] | Potency [6] | Potency [8] | Potency [13] | Potency [14] | Potency [15] | Potency [9] | Potency [11] | Potency [20] | Potency [12]

[C-]1=CC=CC1.[Cl][Zr+2][Cl].c1cc[cH-]c1
inactive: Potency [1] | Potency [3] | Potency [6] | Potency [13] | Potency [20] | Potency [12]

O=C1C[C@@H]2OCC=C3CN4CC[C@]56c7ccccc7N1[C@H]5[C@H]2[C@H]3C[C@H]46
inactive: Potency [1] | Potency [6] | Potency [8] | Potency [13] | Potency [14] | Potency [9] | Potency [10] | activity change, positive = activation [19] -3.01% [at 42.5 µM] | Potency [11] | Potency [20] | Potency [12]

CO/N=C(/C1=NOCCO1)c1ccccc1Oc1ncnc(Oc2ccccc2Cl)c1F
active: Potency [1] 27.3 µM | Potency [9] 12.7 µM
inactive: Potency [2] | Potency [4] | Potency [14] | Potency [20]

O=NN(CCO)CCO
inactive: Potency [1] | Potency [3] | Potency [6] | Potency [18] | Potency [7] | Potency [8] | Potency [13] | Potency [14] | Potency [9] | Potency [10] | activity change, positive = activation [19] 1.69% | Potency [11] | Potency [16] | Potency [20] | Potency [12]

C[C@H]1[C@H](c2ccc(Cl)cc2)SC(=O)N1C(=O)NC1CCCCC1
inactive: Potency [2] | Potency [3] | Potency [17] | Potency [4] | Potency [6] | Potency [7] | Potency [8] | Potency [13] | Potency [14] | Potency [15] | Potency [9] | activity change, positive = activation [19] -41.4% | Potency [11] | Potency [20] | Potency [12]
active: Potency [5] 54.5 µM | Potency [18] 61.1 µM | Potency [10] 30.6 µM | Potency [16] 49 µM
